Source: PubChem BioAssay (EPA / NIEHS)
Several values for one entry are separate records, joined by “and”; a condition that tells them apart may be missing. Identical values can stand only once. Inconclusive results are not listed. A structure can be active in one record and inactive in another. Activity calls are given as the source filed them. The calls were made as follows, unless noted: active = hit-call score of the fitted dose curve at least 0.9, where 1 is the maximum; inconclusive = response in the unintended direction; inactive = score below 0.9.

Key:
[1] = read-out: sulfotransferase 2A1 (SULT2A1), SULT2A1 (gene 6822); test: LTEA_HepaRG_SULT2A1: Life Technologies and Expression Analysis (LTEA) Assay for sulfotransferase 2A1 (SULT2A1) using HepaRG (AID 2283531; active = hit-call score of the fitted dose curve at least 0.9, where 1 is the maximum; inactive = score below 0.9); conditions: mRNA level, 48 h; actives raise or lower the signal
How it was run: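 Gene-expression endpoint in a human liver cell line: SULT2A1 mRNA change after 48 h chemical treatment, curves fitted in both directions relative to 0.5% DMSO vehicle. Concentrations spanned eight half-log steps from 100 uM.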

[2] = read-out: Transforming Growth Factor (TGFA), TGFA (gene 7039); test: LTEA_HepaRG_TGFA: Life Technologies and Expression Analysis (LTEA) Assay for Transforming Growth Factor (TGFA) using HepaRG (AID 2283532; active = hit-call score of the fitted dose curve at least 0.9, where 1 is the maximum; inactive = score below 0.9); conditions: mRNA level, 48 h; actives raise or lower the signal
How it was run: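 HepaRG (human liver line), 48 h exposure, 8 conc. half-log down from 100 uM, 0.5% DMSO vehicle, duplicates; serum-free induction medium. TGFA mRNA by TaqMan qRT-PCR, ACTB/GAPDH/POLR2A normalization; gain/loss fit vs DMSO.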

[3] = read-out: Transforming Growth Factor (TGFB1), TGFB1 (gene 7040); test: LTEA_HepaRG_TGFB1: Life Technologies and Expression Analysis (LTEA) Assay for Transforming Growth Factor (TGFB1) Transporter using HepaRG (AID 2283533; active = hit-call score of the fitted dose curve at least 0.9, where 1 is the maximum; inactive = score below 0.9); conditions: mRNA level, 48 h; actives raise or lower the signal
How it was run: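 Eight-point concentration-response (max 100 uM, half-log) in HepaRG under serum-free induction conditions, 48 h. TGFB1 mRNA by qRT-PCR, housekeeping-normalized.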

TIMP1, TIMP1 (gene 7076) = test: LTEA_HepaRG_TIMP1: Life Technologies and Expression Analysis (LTEA) Assay for TIMP1 using HepaRG (AID 2283534; active = hit-call score of the fitted dose curve at least 0.9, where 1 is the maximum; inactive = score below 0.9;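 also: TaqMan qRT-PCR signal normalized to ACTB GAPDH and POLR2A housekeeping genes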); conditions: mRNA level, 48 h; actives raise or lower the signal
How it was run: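 TIMP1 induction or repression in HepaRG cells after 48 h chemical exposure (eight concentrations, highest 100 uM), assessed by normalized qRT-PCR with bidirectional fitting to DMSO controls.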

[4] = read-out: Tumor necrosis factor receptor 1 (TNFRSF1A), TNFRSF1A (gene 7132); test: LTEA_HepaRG_TNFRSF1A: Life Technologies and Expression Analysis (LTEA) Assay for Tumor necrosis factor receptor 1 (TNFRSF1A) using HepaRG (AID 2283535; active = hit-call score of the fitted dose curve at least 0.9, where 1 is the maximum; inactive = score below 0.9); conditions: mRNA level, 48 h; actives raise or lower the signal
How it was run: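 Assay uses 48 h chemical treatment of differentiated HepaRG monolayers, tested in duplicate at eight concentrations from 100 uM downward in 0.5% DMSO. mRNA is normalized to ACTB, GAPDH and POLR2A, with induction or suppression fitted relative to vehicle.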

[5] = read-out: Thyroid Hormone Responsive (THRSP), THRSP (gene 7069); test: LTEA_HepaRG_THRSP: Life Technologies and Expression Analysis (LTEA) Assay for Thyroid Hormone Responsive (THRSP) using HepaRG (AID 2283536; active = hit-call score of the fitted dose curve at least 0.9, where 1 is the maximum; inactive = score below 0.9); conditions: mRNA level, 48 h; actives raise or lower the signal
How it was run: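 mRNA induction or loss relative to 0.5% DMSO vehicle was fitted bidirectionally across an eight-point curve whose highest exposure was 100 uM. Human HepaRG liver cells received chemicals in duplicate over 48 h before RNA extraction.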

[6] = read-out: Cellular tumor antigen p53 (Homo sapiens) (UniProt P04637); test: LTEA_HepaRG_TP53: Life Technologies and Expression Analysis (LTEA) Assay for Tumor Protein P53 (TP53) using HepaRG (AID 2283537; active = hit-call score of the fitted dose curve at least 0.9, where 1 is the maximum; inactive = score below 0.9); conditions: mRNA level, 48 h; actives raise or lower the signal
How it was run: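 Differentiated HepaRG cells in serum-free induction medium exposed 48 h in duplicate to 8 half-log concentrations, top 100 uM, 0.5% DMSO. TP53 mRNA by TaqMan qRT-PCR (Fluidigm), normalized to ACTB, GAPDH, POLR2A; fitted bidirectionally versus DMSO.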

[7] = read-out: UDP glucuronosyltransferase (UGT1A1), UGT1A1 (gene 54658); test: LTEA_HepaRG_UGT1A1: Life Technologies and Expression Analysis (LTEA) Assay for UDP glucuronosyltransferase (UGT1A1) using HepaRG (AID 2283538; active = hit-call score of the fitted dose curve at least 0.9, where 1 is the maximum; inactive = score below 0.9); conditions: mRNA level, 48 h; actives raise or lower the signal
How it was run: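 Differentiated human HepaRG cells in serum-free induction medium were exposed in duplicate for 48 h to eight half-log concentrations up to 100 uM in 0.5% DMSO. UGT1A1 mRNA was quantified by TaqMan qRT-PCR, normalized to ACTB, GAPDH and POLR2A, and fitted bidirectionally against DMSO.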

[8] = read-out: UDP glucuronosyltransferase (UGT1A6), UGT1A6 (gene 54578); test: LTEA_HepaRG_UGT1A6: Life Technologies and Expression Analysis (LTEA) Assay for UDP glucuronosyltransferase (UGT1A6) using HepaRG (AID 2283539; active = hit-call score of the fitted dose curve at least 0.9, where 1 is the maximum; inactive = score below 0.9); conditions: mRNA level, 48 h; actives raise or lower the signal
How it was run: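 Measures mRNA change in HepaRG hepatic cells exposed 48 h to chemicals (eight-point, maximum 100 uM, 0.5% DMSO vehicle) in serum-free induction medium. Expression normalized to endogenous controls; DMSO served as negative control and baseline.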

[9] = read-out: X-box binding protein 1 (XBP1), XBP1 (gene 7494); test: LTEA_HepaRG_XBP1: Life Technologies and Expression Analysis (LTEA) Assay for X-box binding protein 1 (XBP1) using HepaRG (AID 2283540; active = hit-call score of the fitted dose curve at least 0.9, where 1 is the maximum; inactive = score below 0.9); conditions: mRNA level, 48 h; actives raise or lower the signal
How it was run: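 Eight concentrations (half-log, highest 100 uM, 0.5% DMSO) tested in duplicate on HepaRG cells over 48 h in serum-free induction medium; qRT-PCR of XBP1 normalised to ACTB, GAPDH, POLR2A.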

[10] = LTEA_HepaRG_LDH_cytotoxicity: Cytotoxicity Assessment in the Life Technologies and Expression Analysis (LTEA) Assay (AID 2283563);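 as to AC50: LDH activity released into spent culture medium as a marker of cell death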
How it was run: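 Spent-medium LDH after 48 h chemical exposure of HepaRG cells in serum-free induction medium; eight concentrations, half-log dilutions from 100 uM, duplicate wells, fitted upward relative to 0.5% DMSO.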

[11] = biological target: Cellular tumor antigen p53 (Homo sapiens) (UniProt P04637); test: TOX21_p53_BLA_p2_ratio: Tox21 HCT-116 p53 Agonism Beta-lactamase Assay, Ratio, Phase 2 (AID 2283592)
How it was run: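 Human colon HCT116 cells with an inducible p53 beta-lactamase reporter are exposed to test chemicals for 16 h at 37C. Reporter induction is read as the 460/530 nm emission ratio after CCF4-AM loading, normalized to DMSO.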

[12] = TOX21_p53_BLA_p3_viability: Viability Assessment in the Tox21 HCT-116 p53 Agonism Beta-lactamase Assay, Phase 3 (AID 2283593);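 also: cells exposed to compound for 16 h before reading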
How it was run: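 Cellular ATP was quantified by CellTiter-Glo luminescence, read after 30 min at room temperature. Beforehand, HCT116 cells (4000/well) received compound 5 h post-seeding, 217-fold diluted from DMSO, then incubated 16 h at 37C.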

[13] = TOX21_p53_BLA_p4_viability: Viability Assessment in the Tox21 HCT-116 p53 Agonism Beta-lactamase Assay, Phase 4 (AID 2283597);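 also: hits lower the luminescence signal meaning cytotoxicity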
How it was run: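 Luminescent ATP readout (CellTiter-Glo, 30 min, room temperature) in the same wells as the p53 bla ratio. HCT116 cells were treated for 16 h at 37C with DMSO-dissolved compounds.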

[14] = biological target: Cellular tumor antigen p53 (Homo sapiens) (UniProt P04637); test: TOX21_p53_BLA_p5_ratio: Tox21 HCT-116 p53 Agonism Beta-lactamase Assay, Ratio, Phase 5 (AID 2283599)
How it was run: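 Beta-lactamase reporter ratio (blue 460 nm over green 530 nm, 405 nm excitation) after 2 h CCF4-AM loading, in HCT-116 cells exposed 16 h at 37 C to compounds pinned at 217-fold dilution. Increases relative to DMSO baseline scored.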

[15] = TOX21_p53_BLA_p5_viability: Viability Assessment in the Tox21 HCT-116 p53 Agonism Beta-lactamase Assay, Phase 5 (AID 2283600)
How it was run: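 Seeded cells (4000/well) settle 5 h before compound addition. Plates then incubate 16 h at 37C, receive FRET substrate for 2 h, and finally CellTiter-Glo, with luminescence measured after a 30 min room-temperature incubation.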

[16] = biological target: Cellular tumor antigen p53 (Homo sapiens) (UniProt P04637); test: TOX21_p53_BLA_p4_ratio: Tox21 HCT-116 p53 Agonism Beta-lactamase Assay, Ratio, Phase 4 (AID 2283601)
How it was run: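 Signal is the blue/green (460nm/530nm) ratio of cleaved versus uncleaved CCF4-AM substrate, read after 2 h substrate loading. Cells were HCT116 carrying the p53-responsive beta-lactamase reporter, dosed 16 h at 37C, 5% CO2; CellTiter-Glo measured in parallel.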

[17] = ATG_XTT_Cytotoxicity: Cytotoxicity Assessment in the Attagene TRANS-FACTORIAL HepG2 Assay (AID 2283584)
How it was run: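 24 h chemical exposure of reporter-transfected HepG2; XTT signal loss vs DMSO indicates cytotoxicity.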

[18] = TOX21_p53_BLA_p2_viability: Viability Assessment in the Tox21 HCT-116 p53 Agonism Beta-lactamase Assay, Phase 2 (AID 2283591);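 also: compound exposure lasted 16 h at 37 °C; actives lower the ATP signal meaning cytotoxicity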
How it was run: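 Cytotoxicity readout: CellTiter-Glo ATP luminescence, 30 min at room temperature, after the beta-lactamase read. Cells were HCT116 exposed 16 h at 37C to compounds pin-transferred at 217-fold dilution from DMSO stocks.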

[19] = biological target: Cellular tumor antigen p53 (Homo sapiens) (UniProt P04637); test: TOX21_p53_BLA_p3_ratio: Tox21 HCT-116 p53 Agonism Beta-lactamase Assay, Ratio, Phase 3 (AID 2283596)
How it was run: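 HCT116 p53-bla cells (4000/well) given compound in DMSO (217-fold dilution) after 5 h, incubated 16 h at 37C. CCF4-AM substrate 2 h at room temperature; 460/530 nm emission ratio, gain fitted against DMSO.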

Measured: AC50

Sequence of Cellular tumor antigen p53 (Homo sapiens) (P04637 whole entry, looked up): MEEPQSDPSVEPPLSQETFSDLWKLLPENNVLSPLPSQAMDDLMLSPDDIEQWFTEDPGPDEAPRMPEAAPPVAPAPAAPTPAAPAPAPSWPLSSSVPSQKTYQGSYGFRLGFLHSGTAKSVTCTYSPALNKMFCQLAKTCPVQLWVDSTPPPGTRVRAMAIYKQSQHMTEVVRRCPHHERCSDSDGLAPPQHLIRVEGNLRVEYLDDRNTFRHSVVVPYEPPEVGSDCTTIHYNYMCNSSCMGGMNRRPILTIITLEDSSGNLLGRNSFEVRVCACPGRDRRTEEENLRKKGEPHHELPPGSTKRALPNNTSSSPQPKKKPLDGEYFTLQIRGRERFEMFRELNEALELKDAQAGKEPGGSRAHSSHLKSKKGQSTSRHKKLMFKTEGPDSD

CC(C)c1ccc(C(=O)N=C(N)N)cc1S(C)(=O)=O
active: [2] 0.555 µM | [3] 0.403 µM | [4] 0.337 µM | [5] 37.2 µM | [6] 0.457 µM | [7] 10.2 µM | [9] 0.288 µM
not listed: [17] | [18] | [19]
inactive: all other assays above

CCCCCCCCCCC
not listed: [12] | [13] | [14] | [15]
inactive: all other assays above

CNC(=O)[C@H]1O[C@@H](n2cnc3c(NCc4cc(Cl)ccc4OCc4cc(C)no4)ncnc32)[C@H](O)[C@@H]1N
not listed: [17] | [18]
inactive: all other assays above

CC1=C(/C=C/C(C)=C/C=C/C(C)=C/CO)C(C)(C)CCC1
inactive: [2] | [3] | TIMP1, TIMP1 (gene 7076) | [4] | [5] | [6] | [8] | [9] | [10] | [17] | [18] | [11] | [12] | [19] | [14] | [15] | [16]
active: [1] 52.2 µM | [7] 41.5 µM | [13] 78.5 µM | [14] 86.4 µM

NCC1(Cc2noc(=O)[nH]2)CCCCC1
active: [8] 0.226 µM
not listed: [15] | [17] | [18] | [19]
inactive: all other assays above

CN1CCN(Cc2cc(-c3ccc4[nH]c(=O)oc4c3)co2)[C@@H](c2ccc(F)cc2)C1
active: [3] 62 µM
not listed: [14] | [15] | [16] | [17] | [19]
inactive: all other assays above

O=C(O)Cc1ccccc1Nc1c(Cl)cccc1Cl
inactive: [1] | [2] | [3] | TIMP1, TIMP1 (gene 7076) | [4] | [5] | [8] | [9] | [10] | [17] | [18] | [11] | [12] | [19] | [14] | [16]
active: [7] 6.2 µM | [11] 68.9 µM | [19] 86 µM | [13] 46.1 µM | [14] 86.4 µM | [16] 71.7 µM

Cc1nc(C)nc(N2C[C@@H](C)N(c3ccnc([C@@H](C)O)n3)[C@@H](C)C2)n1
not listed: [13] | [14] | [16] | [17] | [19]
inactive: all other assays above

CCCCOC(=O)CCCCCCCCC(=O)OCCCC
not listed: [14] | [15] | [17] | [18] | [19]
inactive: all other assays above

CN[C@H]1CC[C@@H](c2ccc(Cl)c(Cl)c2)c2ccc(S(N)(=O)=O)cc21
inactive: [2] | [3] | TIMP1, TIMP1 (gene 7076) | [4] | [5] | [9]
active: [1] 87.6 µM | [6] 87.6 µM | [7] 37 µM | [8] 74.2 µM | [10] 36.9 µM | [18] 78.4 µM | [11] 87 µM | [12] 71.7 µM | [19] 86.1 µM | [13] 61.9 µM | [14] 82.5 µM | [15] 85.5 µM | [16] 86.1 µM

Oc1ccc2c(c1)OC[C@@H](N1CCC(O)(c3ccc(F)cc3)CC1)[C@H]2O
not listed: [12] | [15] | [16] | [17] | [18]
inactive: all other assays above

O=c1[nH]cc(F)c(=O)[nH]1
inactive: [1] | [2] | [3] | TIMP1, TIMP1 (gene 7076) | [4] | [7] | [8] | [9] | [10] | [17] | [18] | [12] | [13] | [15]
active: [5] 51 µM | [18] 1.34 µM and 1.39 µM | [11] 2.4 µM and 1.97 µM and 4.59 µM | [12] 882 nM and 2.38 µM | [19] 2.99 µM and 2.3 µM and 5.29 µM | [13] 15.7 µM and 9.55 µM | [14] 3.72 µM and 3.09 µM and 4.2 µM | [15] 1.68 µM | [16] 3.73 µM and 4.64 µM and 5.42 µM

Cc1ccc(C)c(C)c1
not listed: [13]
inactive: all other assays above

C=CCc1ccc(O)c(OC)c1
not listed: [13] | [17]
inactive: all other assays above
